From PubChem BioAssay (NCATS)
“And” between values parts separate entries of the source, which are not always exact repeats. Equal values may be shown once. Inconclusive results are not listed. A call without a number means that no potency is given here. A number with no mark means an inactive call. The source made the active and inactive calls. Calls come from the whole dose curve; as a rule, active = well fitted curve in the direction sought with a large enough effect; inconclusive = small, poorly fitted or top-dose-only effect, or another doubt; inactive = no such curve, though single readings can be large; an effect the other way counts as inactive or inconclusive.

How the values were obtained:
[1] = biological target: Cellular tumor antigen p53 (Homo sapiens) (UniProt P04637); experiment: Primary qHTS for small molecule compounds that upregulate eGFP-tagged delta133p53alpha (in N-terminal) cells. (AID 2060322); conditions: NCI-H358 eGFP-delta133p53alpha fluorescence, 24 h; activation: hits give high values; note: nearly all actives have a fitted effect of over 75% in size; note: potency is the fitted concentration of half-maximal effect
Chain of Cellular tumor antigen p53 (Homo sapiens) (P04637 whole entry, looked up): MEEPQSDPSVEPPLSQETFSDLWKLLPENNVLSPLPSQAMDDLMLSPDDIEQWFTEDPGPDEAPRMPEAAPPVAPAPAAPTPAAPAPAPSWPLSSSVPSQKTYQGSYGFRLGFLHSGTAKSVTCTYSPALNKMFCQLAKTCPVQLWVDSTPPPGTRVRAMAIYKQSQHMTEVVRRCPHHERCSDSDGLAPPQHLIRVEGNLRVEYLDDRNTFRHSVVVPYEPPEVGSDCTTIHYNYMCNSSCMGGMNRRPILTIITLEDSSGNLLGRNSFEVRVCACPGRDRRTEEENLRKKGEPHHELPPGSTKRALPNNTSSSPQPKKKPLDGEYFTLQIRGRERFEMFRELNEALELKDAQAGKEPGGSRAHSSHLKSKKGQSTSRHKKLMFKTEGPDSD
Summary of the method: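 NCI-H358 cells pre-induced 24 h with 10 ng/ml doxycycline to express N-terminal eGFP-delta133p53alpha, then dosed 24 h at 37C without doxycycline; fixed, Hoechst-stained, GFP intensity by laser scanning cytometry, normalized to DMSO (0%) and 57.5 uM 5-azacytidine (100%).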

[2] = biological target: Aldehyde dehydrogenase, mitochondrial (Homo sapiens) (UniProt P05091); experiment: qHTS for Inhibitors of the Aldehyde Dehydrogenase Family (ALDH2) Primary screen (AID 2061308); conditions: ALDH2 enzyme inhibition qHTS, 1536-well; series mostly up to 56 µM; note: nearly all actives have a fitted effect of over 55% in size
[3] = biological target: Retinaldehyde dehydrogenase 3 (Homo sapiens) (UniProt P47895); experiment: qHTS for Inhibitors of the Aldehyde Dehydrogenase Family (ALDH1A3) Validation screen (AID 2061312); conditions: ALDH1A3 enzyme inhibition qHTS validation, fluorescence; series mostly up to 84.7 µM; note: nearly all actives have a fitted effect of over 45% in size
[4] = biological target: Retinaldehyde dehydrogenase 3 (Homo sapiens) (UniProt P47895); experiment: qHTS for Inhibitors of the Aldehyde Dehydrogenase Family (ALDH1A3) Primary screen (AID 2061315); conditions: ALDH inhibition qHTS; series mostly up to 56 µM
[5] = BET inhibitor-based combinations targeting novel dependencies in MECOM-rearranged (r) AML: SET-2 cell line (AID 2202231); conditions: SET-2 AML cells viability, CellTiter-Glo luminescence, 48 h; viability: hits give low values, concentration not given here; note: nearly all actives have a fitted effect of over 35% in size; note: potency is the fitted concentration of half-maximal effect
Summary of the method: (§1)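 Here, 11-point titrations of each agent were applied to 500 seeded cells and incubated 48 hr; CellTiter-Glo signal, scaled against DMSO and empty wells, was integrated as AUC, then Z-scored within the individual line.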

[6] = BET inhibitor-based combinations targeting novel dependencies in MECOM-rearranged (r) AML: MV-4-11 cell line (AID 2202233); conditions: MV-4-11 AML viability, CellTiter-Glo luminescence, 48 h; series mostly up to 46 µM; note: nearly all actives have a fitted effect of over 45% in size; note: potency is the fitted concentration of half-maximal effect
Summary of the method: (§2)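 Normalized to DMSO and empty-well controls, the luminescence data from CellTiter-Glo after 48 hr drug exposure were fitted across 11 concentrations. Reported metrics are area under the dose-response curve and its Z-transformed form.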

[7] = BET inhibitor-based combinations targeting novel dependencies in MECOM-rearranged (r) AML: UCSD-AML1 cell line (AID 2202235); conditions: UCSD-AML1 AML cells viability, CellTiter-Glo, 48 h; series mostly up to 46 µM; note: nearly all actives have a fitted effect of over 40% in size; note: potency is the fitted concentration of half-maximal effect
Summary of the method: as §2

[8] = BET inhibitor-based combinations targeting novel dependencies in MECOM-rearranged (r) AML: OCI-AML3 cell line (AID 2202232); conditions: CellTiter-Glo luminescence, 48 h; Potency: OCI-AML3 viability; series mostly up to 46 µM; note: nearly all actives have a fitted effect of over 35% in size; note: potency is the fitted concentration of half-maximal effect
Summary of the method: as §1

[9] = BET inhibitor-based combinations targeting novel dependencies in MECOM-rearranged (r) AML: AML-191 cell line (AID 2202236; note: nearly all actives have a fitted effect of over 35% in size; note: potency is the fitted concentration of half-maximal effect); conditions: AML-191 viability, CellTiter-Glo luminescence, 48 h; series mostly up to 46 µM
Summary of the method: as §1

[10] = BET inhibitor-based combinations targeting novel dependencies in MECOM-rearranged (r) AML: AML-194 cell line (AID 2202237; note: nearly all actives have a fitted effect of over 40% in size; note: potency is the fitted concentration of half-maximal effect); conditions: AML-194 (MECOM-r AML) viability, CellTiter-Glo, 48 h; series mostly up to 46 µM
Summary of the method: as §1

[11] = BET inhibitor-based combinations targeting novel dependencies in MECOM-rearranged (r) AML: HNT-34 cell line (AID 2202234); conditions: HNT-34 AML viability, CellTiter-Glo luminescence, 48 h; series mostly up to 46 µM; note: nearly all actives have a fitted effect of over 35% in size; note: potency is the fitted concentration of half-maximal effect
Summary of the method: as §2

Row | SMILES | activation [1] | Potency [2] | Potency [3] | Potency [4] | viability [5] [%] | Potency [6] | Potency [7] | Potency [8] | Potency [9] | Potency [10] | Potency [5] | Potency [11] | Potency [1]
1 | CN1CCC(COc2cnc(-c3cccc(Cn4nc(-c5cccc(C#N)c5)ccc4=O)c3)nc2)CC1 | -3.12% and 9.55% | inactive | inactive | inactive | 115 | 5.9 µM (active) | inactive | – | – | – | – | – | –
2 | O=C(c1ccc(C(=O)N2CCC(N3CCCC3)CC2)c(Nc2ccccc2)c1)N1CCC(N2CCCC2)CC1 | 3.03% and -7.82% | inactive | inactive | inactive | 111 | 9.34 µM (active) | – | inactive | inactive | inactive | – | – | –
3 | COc1ccc(N(C)c2nc(C)nc3ccccc23)cc1 | 0.477% | inactive | inactive | inactive | – | 0.0105 µM (active) | – | 0.0093 µM (active) | 0.0093 µM (active) | 0.0105 µM (active) | 0.0118 µM (active) | – | –
4 | Cc1ccc2nc(NC(=O)CSc3nc4c(c(=O)n3-c3ccccc3)SCC4)sc2c1 | 24.2% and -14.8% | inactive | inactive | inactive | 114 | inactive | inactive | – | inactive | inactive | – | – | –
5 | Cc1noc2c1-c1ccccc1C(c1ccc(Cl)cc1)=N[C@H]2CC(N)=O | 32.4% | inactive | inactive | inactive | – | – | – | 1.32 µM (active) | – | – | 2.35 µM (active) | 1.48 µM (active) | –
6 | Cc1csc(NC(=O)c2sc3nc4c(c(C(F)(F)F)c3c2N)CCC4)n1 | -4.78% | inactive | inactive | inactive | 97.5 | inactive | inactive | – | inactive | inactive | – | inactive | –
7 | CC1(C)CCC(c2ccc(Cl)cc2)=C(CN2CCN(c3ccc(C(=O)NS(=O)(=O)c4ccc(N[C@H](CCN5CCOCC5)CSc5ccccc5)c(S(=O)(=O)C(F)(F)F)c4)cc3)CC2)C1 | – | inactive | inactive | inactive | – | 0.332 µM (active) | – | – | 0.742 µM (active) | 0.833 µM (active) | 1.32 µM (active) | 0.468 µM (active) | 26.9 µM (active)
8 | COCCOc1ccc(N2CCN(CCn3ncc4c3nc(N)n3nc(-c5ccco5)nc43)CC2)cc1 | 6.21% | inactive | inactive | inactive | 113 | – | inactive | inactive | inactive | – | – | – | –
9 | CCO[C@@H]1OC(=O)C[C@@H]1NC(=O)[C@@H]1CCCN1C(=O)[C@@H](NC(=O)c1ccc(N)c(Cl)c1)C(C)(C)C | -7.64% | inactive | inactive | inactive | 112 | inactive | inactive | – | – | inactive | – | inactive | –
10 | Cc1nn(C)c(COc2ccc(N3CCN(S(=O)(=O)N(C)C)CC3)cc2)c1-c1cccc2c(CCCOc3cccc4ccccc34)c(C(=O)O)n(CCN3CCOCC3)c12 | -22.8% | inactive | inactive | inactive | 112 | 6.61 µM (active) | inactive | – | inactive | inactive | – | – | –
11 | CC1(C)Cc2c(-c3ccccc3)c(-c3ccc(Cl)cc3)c(CC(=O)O)n2C1 | -18.1% and -12.4% | inactive | inactive | inactive | 104 | 23.5 µM (active) | inactive | – | inactive | inactive | – | – | –
12 | Fc1ccc2[nH]ccc2c1-c1nc(N2CCOCC2)c2sc(CN3CCN(CC4CC4)CC3)cc2n1 | 22% | inactive | inactive | inactive | – | – | 16.6 µM (active) | 11.8 µM (active) | – | 8.33 µM (active) | 23.5 µM (active) | 18.6 µM (active) | –
13 | O=C(c1cc(Cc2n[nH]c(=O)c3ccccc23)ccc1F)N1CCN(C(=O)C2CC2)CC1 | 8.16% and -16.2% | inactive | inactive | inactive | 80.3 | 8.33 µM (active) | – | – | – | – | – | – | –
14 | CCNC(=O)CCC/C=C\C[C@@H]1[C@@H](/C=C/C(O)CCc2ccccc2)[C@@H](O)C[C@@H]1O (stereo partly drawn) | -11.9% | inactive | inactive | inactive | 121 | inactive | inactive | – | inactive | – | – | inactive | –
15 | CNC(=O)c1ccc(-c2cnc3ncc(Cc4ccc5ncccc5c4)n3n2)cc1F | -4.61% and -7.16% | inactive | inactive | inactive | 95.9 | – | inactive | inactive | – | inactive | – | 18.6 µM (active) | –
16 | NC(=O)c1cccc2cn(-c3ccc([C@@H]4CCCNC4)cc3)nc12 | 20.3% and 6.68% | inactive | inactive | inactive | – | 4.17 µM (active) | – | – | – | – | 14.8 µM (active) | – | –
17 | CCCN1CCN(c2ccc(C(=O)NC3(C(=O)NCC#N)CCCCC3)cc2)CC1 | -6.68% | inactive | inactive | inactive | 102 | inactive | – | – | inactive | inactive | – | inactive | –
